# Results as given in PubChem BioAssay AID2153 (The Scripps Research Institute Molecular Screening Center, 2009).
# About 2,000 (83%) of roughly 2,400 compounds were called active. So high a share suggests a set chosen from earlier hits. The list is a sample of the results. Values without a mark were called inactive.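 How the source made its calls: active means inhibition above the solvent-only control well mean plus 3 SD, limit set per screening run (cut at about 23% in these data); inactive means the rest.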
# Target: Guanyl-specific ribonuclease T1 (Aspergillus oryzae (strain ATCC 42149 / RIB 40)) (UniProt P00651)
# Assay: RNase T1 inhibitors, counter-screen for TPT1 inhibitor project, biochemical, fluorescence polarization (AID 2153);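 further: plate controls were DMSO wells with enzyme for no effect and wells without RNase T1 for full effect; inhibitors block cleavage so intact labeled substrate keeps polarization high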
# Settings: RNase T1 cleavage, 1536-well, at 5 µM, stronger effect = higher value
# Chain of Guanyl-specific ribonuclease T1 (Aspergillus oryzae (strain ATCC 42149 / RIB 40)) (P00651 whole entry, looked up): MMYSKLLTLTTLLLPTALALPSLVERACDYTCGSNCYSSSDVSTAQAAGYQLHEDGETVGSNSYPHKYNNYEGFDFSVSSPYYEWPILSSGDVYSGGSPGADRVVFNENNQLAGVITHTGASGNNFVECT
row,Structure (SMILES),inhibition
1,COc1ccc(N2C(=O)/C(=C/c3ccco3)C(=O)NC2=S)cc1,24.8% (active)
2,CC/C(=N\NC(=O)c1ccccc1O)c1c(O)n(Cc2ccccc2)c(=O)[nH]c1=O,35.2% (active)
3,COc1ccccc1N=Nc1c(O)[nH]c(=S)[nH]c1=O,77.7% (active)
4,O=C1CC(=O)N(Cc2ccccc2)C(=O)N1CCCCCCN1C(=O)CC(=O)N(Cc2ccccc2)C1=O,34.1% (active)
5,CC(C)n1c(=O)c(C=Nc2ccc(Br)cc2)c(O)n(Cc2ccco2)c1=O,28.4% (active)
6,O=C1NC(=O)N(Cc2ccco2)C(=O)/C1=C\c1ccc(-c2ccc(F)cc2)o1,20.3%
7,CCCCC(=O)N/N=C/c1c(O)n(CC)c(=S)n(CC)c1=O,110% (active)
8,CCN1C(=O)C(=Cc2c(C)n(CC(=O)NCC3CCCO3)c3ccccc23)C(=O)N(CC)C1=S (centres undefined),26.4% (active)
9,O=C1NC(=O)N(Cc2ccco2)C(=O)/C1=C\c1cccn1CCOc1ccccc1,11.7%
